Our source for the composite z-score and z-score values is PubChem BioAssay.

Active and inactive are the calls of the source.

Test [1] is described as follows: small molecules captured by biotinylated probe aFSTL3 – biochemical, small-molecule microarray, fluorescence 635/667, stem cell growth factor project, primary screen (AID 1064).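 Also: measures binding of the biotinylated anti-FSTL3 antibody to printed compounds.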 The conditions noted are these: higher = more signal.
Test [2] is described as follows: binders from COS7 lysate, DM2A8 probe, primary screen, torsin A project, cell lysate, small-molecule microarray, fluorescence 635/667 (AID 1065). The conditions noted are these: higher = more signal, COS7 lysate expressing mutant human TOR1A.
Test [3] can be described thus: small molecules captured by biotinylated probe aFGF2 – biochemical, small-molecule microarray, fluorescence 635/667, stem cell growth factor project, primary screen (AID 1067).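 Also: measures binding of biotinylated aFGF2 protein to printed compounds on slides; z-score merges feature fluorescence and signal-to-noise across triplicate slides.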 The conditions noted are these: higher = more signal.
Test [4] in a line: small molecules captured by biotinylated probe aFGF10 – biochemical, small-molecule microarray, fluorescence 635/667, stem cell growth factor project, primary screen (AID 1071).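 Also: score merges 667 nm spot intensity and signal to noise from triplicate slides.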 The conditions noted are these: higher = more signal.
Test [5] concerns the target Neurogenic locus notch homolog protein 2 (Homo sapiens) (UniProt Q04721). Briefly: small molecules binding Notch2 protein – biochemical, small-molecule microarray, 635 nm fluorescence, stem cell growth factors, primary screen (AID 1073). The conditions noted are these: higher = more signal.
Test [6] deals with Pro-neuregulin-1, membrane-bound isoform (Homo sapiens) (UniProt Q02297). As to the kind of experiment: small molecules binding neuregulin-1 protein – biochemical, small-molecule microarray, fluorescence 635/667, psychiatric disease protein project, primary screen (AID 1075).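 Also: score combines 667 nm spot fluorescence with signal to noise.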 The conditions noted are these: NRG1 binding, 635 nm fluorescence, higher = more signal.
Chain of Pro-neuregulin-1, membrane-bound isoform (Homo sapiens) (Q02297 whole entry, looked up, the tested form may be a part, canonical isoform): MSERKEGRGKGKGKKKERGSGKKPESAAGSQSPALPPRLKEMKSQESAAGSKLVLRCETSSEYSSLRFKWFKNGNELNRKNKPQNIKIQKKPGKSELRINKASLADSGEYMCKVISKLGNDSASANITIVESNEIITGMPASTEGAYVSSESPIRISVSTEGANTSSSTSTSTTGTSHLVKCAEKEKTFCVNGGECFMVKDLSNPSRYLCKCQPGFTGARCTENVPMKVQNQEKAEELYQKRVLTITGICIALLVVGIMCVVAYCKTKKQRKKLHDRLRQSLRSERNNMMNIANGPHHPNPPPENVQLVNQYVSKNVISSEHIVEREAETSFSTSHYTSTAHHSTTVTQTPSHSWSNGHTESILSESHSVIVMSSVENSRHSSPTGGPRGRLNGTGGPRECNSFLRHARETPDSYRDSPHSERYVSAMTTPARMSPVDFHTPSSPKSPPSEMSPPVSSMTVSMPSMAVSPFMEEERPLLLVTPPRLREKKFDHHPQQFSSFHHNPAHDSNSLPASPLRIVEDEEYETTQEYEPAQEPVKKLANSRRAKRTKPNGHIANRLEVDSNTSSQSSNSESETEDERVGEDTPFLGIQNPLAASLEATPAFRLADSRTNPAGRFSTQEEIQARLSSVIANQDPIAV
Test [7] has as its system Neuregulin-1 EGF-like domain. As to the kind of experiment: small molecules binding NRG1 EGF domain – biochemical, small-molecule microarray, 635 nm fluorescence, primary screen (AID 1081).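 Also: binding of the protein to compounds printed on small-molecule microarray slides.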 As to conditions: higher = more signal.
The nature of test [8]: FRG1 expression reporter modulators in myotubes – cell-based, C2C12 myotubes, firefly/Renilla luciferase, luminescence, FRG1 inhibition for FSHD, primary screen (AID 1084). The conditions noted are these: FRG1 promoter luciferase, higher = more signal, called active from +8 up or from −8 down.
The nature of test [9]: small molecules captured by biotinylated probe aFST – biochemical, small-molecule microarray, fluorescence 635/667, stem cell growth factor project, primary screen (AID 1086).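 Also: score merges 667 nm fluorescence with signal-to-noise of each printed compound spot.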 The conditions noted are these: higher = more signal.
The nature of test [10]: binders of probe aHhip on microarray, primary screen, stem cell growth factor project, biochemical, small-molecule microarray, fluorescence 635/667 (AID 1087).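 Also: score merges spot fluorescence at 667nm with spot signal to noise ratio.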 As to conditions: higher = more signal.
The test system of test [11] is PRMT1 (protein arginine N-methyltransferase 1). Briefly: small molecules binding arginine methyltransferase PRMT1 – biochemical, small-molecule microarray, 635 nm fluorescence, primary screen (AID 1088).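 Also: binding of Prmt1 protein to compounds spotted on small-molecule microarray slides.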 As to conditions: higher = more signal.
Test [12] can be described thus: growth effects on S. cerevisiae YJM789 – YJM789 clinical isolate, OD600, 24 h, basal, primary screen (AID 1089).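 Also: growth of clinical yeast isolate S. cerevisiae YJM 789 seeded 1000 cells per well; test concentration not given here.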 The conditions noted are these: higher = more signal, called active from +8 up or from −8 down.
Test [13] in a line: S. pombe growth modifiers, basal conditions – strain 972, OD600, 24 h, no modulator, primary screen (AID 1090).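 Also: basal condition with compound alone and no growth modifier present; test concentration not given here.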 The conditions noted are these: S. pombe 972 growth, higher = more signal, called active from +8 up or from −8 down.
Test [14] can be described thus: budding yeast growth modifiers under rapamycin – strain BY4716, OD600, 96 h, primary screen (AID 1091). Also: test concentration not given here. As to conditions: S. cerevisiae BY4716 + rapamycin, higher = more signal, called active from +8 up or from −8 down.
Test [15] concerns the target Torsin-1A-interacting protein 2 (Homo sapiens) (UniProt Q8NFQ8). As to the kind of experiment: small molecules binding lysate-expressed LULL1 – cell lysate, human LULL1 lysate, 635/667 nm fluorescence, primary screen (AID 1092).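 Also: score merges per-feature 667 nm fluorescence with signal-to-noise.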 The conditions noted are these: small-molecule microarray, hLULL1 lysate binding, 635 nm fluorescence; higher = more signal.
Test [16] is described as follows: optical density change of DRC41 E. coli – strain DRC41, OD650, 24 h, E. coli filamentation project, primary screen (AID 1093).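 Also: MC1000 strain lacking acrAB efflux and sulA so SOS filamentation is blocked; test concentration not given here.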 As to conditions: E. coli DRC41 growth, higher = more signal, called active from +8 up or from −8 down.
Test [17] can be described thus: probe aLefty2 binding to arrayed compounds – biochemical, biotinylated probe, 635/667 nm fluorescence, primary screen (AID 1094).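 Also: score merges spot fluorescence near 667 nm with spot signal-to-noise ratio.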 As to conditions: small-molecule microarray, higher = more signal.
The subject of test [18] is Noggin (protein binding on small-molecule microarray). As to the kind of experiment: small molecules binding Noggin protein – biochemical, 635/667 nm fluorescence, primary screen (AID 1095).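 Also: score merges 667 nm feature fluorescence with signal to noise over triplicate slides.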 As to conditions: 635 nm fluorescence, higher = more signal.
The target in test [19] is Neurogenic locus notch homolog protein 3 (Homo sapiens) (UniProt Q9UM47). Briefly: small molecules binding NOTCH3 protein – biochemical, 635/667 nm fluorescence, primary screen (AID 1096). As to conditions: small-molecule microarray, 635 nm fluorescence, higher = more signal.
Chain of Neurogenic locus notch homolog protein 3 (Homo sapiens) (Q9UM47 whole entry, looked up): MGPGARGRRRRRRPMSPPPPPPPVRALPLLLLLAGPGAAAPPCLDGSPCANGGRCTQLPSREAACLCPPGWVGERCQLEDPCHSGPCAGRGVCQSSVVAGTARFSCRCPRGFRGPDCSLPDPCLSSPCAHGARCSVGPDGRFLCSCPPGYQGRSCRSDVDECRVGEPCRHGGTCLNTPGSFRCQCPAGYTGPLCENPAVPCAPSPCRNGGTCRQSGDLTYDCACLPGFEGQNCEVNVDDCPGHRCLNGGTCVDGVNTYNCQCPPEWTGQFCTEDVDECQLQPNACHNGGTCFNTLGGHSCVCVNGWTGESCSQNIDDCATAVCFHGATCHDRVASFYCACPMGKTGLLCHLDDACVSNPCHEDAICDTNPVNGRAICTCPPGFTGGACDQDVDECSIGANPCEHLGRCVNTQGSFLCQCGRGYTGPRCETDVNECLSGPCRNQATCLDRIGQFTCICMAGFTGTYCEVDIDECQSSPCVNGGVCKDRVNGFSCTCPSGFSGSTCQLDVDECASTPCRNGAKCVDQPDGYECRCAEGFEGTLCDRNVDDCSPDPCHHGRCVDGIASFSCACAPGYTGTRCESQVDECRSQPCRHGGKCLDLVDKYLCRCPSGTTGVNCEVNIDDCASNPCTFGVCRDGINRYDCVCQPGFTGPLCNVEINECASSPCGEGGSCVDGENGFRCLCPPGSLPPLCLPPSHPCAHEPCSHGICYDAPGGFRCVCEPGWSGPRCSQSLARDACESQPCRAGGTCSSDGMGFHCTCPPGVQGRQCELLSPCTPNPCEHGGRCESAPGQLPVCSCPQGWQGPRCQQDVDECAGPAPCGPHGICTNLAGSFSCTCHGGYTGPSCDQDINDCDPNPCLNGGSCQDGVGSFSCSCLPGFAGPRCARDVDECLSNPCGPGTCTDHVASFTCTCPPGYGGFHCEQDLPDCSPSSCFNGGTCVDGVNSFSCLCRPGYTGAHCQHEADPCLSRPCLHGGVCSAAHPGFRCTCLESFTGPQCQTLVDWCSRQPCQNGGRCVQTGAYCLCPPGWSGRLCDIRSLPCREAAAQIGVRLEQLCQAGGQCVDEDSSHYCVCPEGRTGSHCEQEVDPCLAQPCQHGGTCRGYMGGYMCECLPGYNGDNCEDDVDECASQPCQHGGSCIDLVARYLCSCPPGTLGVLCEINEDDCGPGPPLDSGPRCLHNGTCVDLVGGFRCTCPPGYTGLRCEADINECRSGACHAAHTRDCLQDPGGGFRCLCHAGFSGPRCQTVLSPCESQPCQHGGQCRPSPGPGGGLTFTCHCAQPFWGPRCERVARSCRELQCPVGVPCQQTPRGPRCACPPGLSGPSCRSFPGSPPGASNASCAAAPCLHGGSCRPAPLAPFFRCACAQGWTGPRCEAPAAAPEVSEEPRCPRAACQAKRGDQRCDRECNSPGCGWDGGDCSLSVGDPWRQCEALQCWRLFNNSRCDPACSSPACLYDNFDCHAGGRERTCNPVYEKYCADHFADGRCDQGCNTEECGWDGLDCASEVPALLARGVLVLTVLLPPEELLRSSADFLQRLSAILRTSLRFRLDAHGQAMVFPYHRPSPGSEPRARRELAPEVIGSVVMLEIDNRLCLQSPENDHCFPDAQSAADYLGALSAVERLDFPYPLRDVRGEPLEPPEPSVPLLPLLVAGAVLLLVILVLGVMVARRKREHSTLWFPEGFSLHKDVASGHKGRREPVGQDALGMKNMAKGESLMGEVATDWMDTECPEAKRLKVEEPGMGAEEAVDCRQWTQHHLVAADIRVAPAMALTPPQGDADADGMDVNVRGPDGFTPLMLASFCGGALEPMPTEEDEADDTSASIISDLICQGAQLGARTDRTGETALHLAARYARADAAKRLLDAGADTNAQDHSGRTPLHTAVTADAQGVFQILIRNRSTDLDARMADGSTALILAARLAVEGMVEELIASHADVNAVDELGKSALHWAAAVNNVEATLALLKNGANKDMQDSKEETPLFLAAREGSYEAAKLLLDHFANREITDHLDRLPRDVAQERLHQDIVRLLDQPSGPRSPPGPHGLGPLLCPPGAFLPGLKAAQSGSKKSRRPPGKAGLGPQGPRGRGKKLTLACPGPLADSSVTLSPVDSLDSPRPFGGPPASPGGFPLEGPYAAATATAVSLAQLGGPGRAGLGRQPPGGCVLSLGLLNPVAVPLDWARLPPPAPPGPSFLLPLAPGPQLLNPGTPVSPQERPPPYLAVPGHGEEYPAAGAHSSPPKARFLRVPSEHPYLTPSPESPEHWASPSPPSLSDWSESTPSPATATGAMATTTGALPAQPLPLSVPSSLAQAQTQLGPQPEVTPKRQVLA
Test [20] can be described thus: probe aEGFR binding to arrayed compounds – biochemical, biotinylated probe, 635/667 nm fluorescence, primary screen (AID 1097).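 Also: probe is a biotinylated anti-EGFR antibody binding compounds printed on slides; score combines fluorescence near 667 nm and signal to noise of each spot.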 As to conditions: small-molecule microarray, higher = more signal.

Chain of Torsin-1A-interacting protein 2 (Homo sapiens) (Q8NFQ8 whole entry, looked up): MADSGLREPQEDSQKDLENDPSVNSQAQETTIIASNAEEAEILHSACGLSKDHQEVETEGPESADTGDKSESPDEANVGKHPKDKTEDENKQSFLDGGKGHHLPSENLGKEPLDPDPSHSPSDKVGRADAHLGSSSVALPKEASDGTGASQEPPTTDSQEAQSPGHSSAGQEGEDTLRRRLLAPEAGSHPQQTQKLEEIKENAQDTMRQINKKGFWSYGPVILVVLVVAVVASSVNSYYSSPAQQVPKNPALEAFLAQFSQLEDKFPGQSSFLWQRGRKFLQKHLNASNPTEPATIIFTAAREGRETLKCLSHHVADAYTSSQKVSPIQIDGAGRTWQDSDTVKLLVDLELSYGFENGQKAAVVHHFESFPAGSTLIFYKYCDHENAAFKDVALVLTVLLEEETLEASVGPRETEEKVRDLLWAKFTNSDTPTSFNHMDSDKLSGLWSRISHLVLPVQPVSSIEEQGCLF

With `[N-]=[N+]=NCc1ccccc1C[C@]1(C(N)=O)N=C(c2ccc(OCCCO)cc2)O[C@H]1c1ccccc1N=[N+]=[N-]`, the composite z-score in test [1] is 0.567; in test [2], -0.186; in [3] it was -0.0085; in test [4], 0.665; in [5], 0.997; in test [6] it was 1.3. For the same compound, the composite z-score was found to be 1.12 in test [7]; 0.93 in [9]; 0.151 in test [10]; 1.37 in test [11]; 2.84 in test [15]; 0.175 in test [17]. Moreover, the composite z-score in test [18] is -0.433; in test [19] it was 0.616; in test [20] it was 0.268. For the same compound, the z-score is -1.4 (inactive) in test [8]; 1.22 (inactive) in test [12]; 1.29 (inactive) in test [13]; 1.39 (inactive) in test [14]; -0.0072 (inactive) in test [16].
On to `C=CCNC(=O)[C@H]1[C@@H]2C(=O)O[C@@H](c3ccccc3)[C@@H](c3ccccc3)N2[C@@H](c2ccc(OCCO)cc2)[C@]12C(=O)N(C(=O)OCCOC)c1ccc(C#CC3(O)CCCCCC3)cc12`, for which the composite z-score in [1] is -0.0322; in test [2] it was 1.14; in [3], -0.0627; in test [4], 0.527; in test [5], 1.03; in [6], 0.764. For the same compound, the composite z-score in [7] is 1.31; in [9] it was 0.422; in test [10] it was 0.113; in [11] it was 1.54; in test [15], 2.42; in test [17], -0.0319. Moreover, the figures for the composite z-score in test [18], in test [19] and in [20] were 1.6, 1.04 and 0.122, respectively. For the same compound, the z-score in [8] is -0.313 (inactive); in [12] it was 1.95 (inactive); in [13] it was 0.97 (inactive); in [14], 6.64 (inactive); in test [16], 1.08 (inactive).
Regarding `C=CCC(OC(C)=O)[C@@H]1[C@@H](N(Cc2ccc(-c3ccccc3)cc2)C(=O)c2ccc(C)cc2)c2cc(OCCCO)ccc2N1C(=O)c1ccc2ccccc2n1` (stereo not given in full), the composite z-score in [1] was -0.131; in test [2] it was 0.42; in [3], -0.0434; in test [4], 0.199; in [5] it was 0.0291; in test [6], 0.676. Further, the composite z-score in test [7] was -0.325; in test [9], 0.13; in [10], 0.154; in test [11], -0.11; in [15], 0.209; in test [17] it was 0.407. The figures for the composite z-score in [18], in test [19] and in test [20] were -0.267, -0.197 and -0.0836, respectively. Also, the z-score is -1.24 (inactive) in [8]; -2.47 (inactive) in test [12]; -0.772 (inactive) in [13]; -1.15 (inactive) in test [14]; 1.95 (inactive) in test [16].
As to `O=C1OCCC=C[C@H]2OC34C=CCN(c5ccc6ccccc6c5)C(=O)[C@H]3N(CCCCCCO)C(=O)[C@@H]4C12` (stereo not given in full), the composite z-score in [1] is 0.366; in test [2], 0.79; in test [3], -0.143; in test [4], -0.367; in test [5] it was -0.834; in [6], 2.03. Moreover, the composite z-score in [7] was 0.193; in test [9] it was -0.514; in test [10], -0.546; in [11], 0.864; in test [15], 0.911; in test [17], -0.087. Moreover, the composite z-score is -1.63 in test [18], -0.228 in test [19] and -0.178 in [20]. In addition, the z-score is 1.66 (inactive) in test [8]; 0.494 (inactive) in [12]; -1.55 (inactive) in test [13]; 0.22 (inactive) in test [14]; 0.67 (inactive) in test [16].
Take `CCCNC(=O)[C@@]1(C)c2ccccc2C(=O)N(Cc2cc(F)cc(C(F)(F)F)c2)[C@H]1c1ccc(CO)cc1`: the composite z-score in [1] was 0.343; in test [2] it was 1.04; in [3], -0.0901; in [4], -0.104; in test [5], -0.639; in [6], 0.27. For the same compound, the composite z-score was 0.146 in [7]; -0.282 in test [9]; -0.181 in test [10]; 0.136 in [11]; 2.08 in [15]; -0.174 in test [17]. The composite z-score in [18] was 0.0391; in [19], -0.131; in test [20] it was -0.194. The z-score in test [8] is -0.92 (inactive); in test [12], -1.34 (inactive); in [13], -0.974 (inactive); in test [14], -1.24 (inactive); in test [16], 0.423 (inactive).
